Results reported in PubChem BioAssay AID504895 (National Center for Advancing Translational Sciences (NCATS), 2011).
Records with an inconclusive call do not appear. Calls follow the shape of the dose curve; as a rule, active = well fitted curve in the direction sought with a large enough effect; inconclusive = small, poorly fitted or top-dose-only effect, or another doubt; inactive = no such curve, though single readings can be large or run the other way.

The compounds below were run against Protein phosphatase EYA2 (Homo sapiens) (UniProt O00167) (assay: Inhibitors of Eya2ED: Hit Confirmation in Primary Screen). Conditions: Recombinant Eya2ED, OMFP fluorescence phosphatase assay; series mostly up to 76.9 µM; activity change, negative = inhibition: at the top concentration.
How it was run: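 Eya2 (dispensed at 0.2 uM) was preincubated 10 min at ambient with compound in 50 mM HEPES pH 7.5, 50 mM NaCl, 5 uM MgCl2, 0.05% BSA, 1 mM DTT. OMFP (dispensed at 50 uM) was then added, and fluorescence (ex 485/em 525 nm) was read after 10 min. Retested as 12-point titrations; EGTA control.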

Protein phosphatase EYA2 (Homo sapiens), sequence (O00167 whole entry, looked up): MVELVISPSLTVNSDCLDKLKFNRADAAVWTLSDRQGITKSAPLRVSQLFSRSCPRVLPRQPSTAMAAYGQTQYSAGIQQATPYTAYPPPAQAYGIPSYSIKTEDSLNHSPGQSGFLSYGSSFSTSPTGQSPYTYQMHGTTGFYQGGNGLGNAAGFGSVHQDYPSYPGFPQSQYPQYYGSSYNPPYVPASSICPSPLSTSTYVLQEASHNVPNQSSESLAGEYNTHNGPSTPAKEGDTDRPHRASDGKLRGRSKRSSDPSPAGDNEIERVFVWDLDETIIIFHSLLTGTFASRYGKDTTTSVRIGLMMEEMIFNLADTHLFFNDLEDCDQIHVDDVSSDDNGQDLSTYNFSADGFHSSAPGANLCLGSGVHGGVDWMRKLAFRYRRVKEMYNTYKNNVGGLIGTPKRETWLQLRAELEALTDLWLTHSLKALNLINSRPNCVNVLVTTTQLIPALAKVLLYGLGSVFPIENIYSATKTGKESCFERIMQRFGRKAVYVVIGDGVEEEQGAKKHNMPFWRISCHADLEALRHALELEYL

Activity change, negative = inhibition, inactive:
O=C(CC1(CC(=O)N2CCOCC2)CCCC1)Nc1ccccc1 12.2%
O=S(=O)(c1ccc(F)cc1)N1CCC2(CC1)OCCN2S(=O)(=O)c1cccs1 -15.4%
COc1ccc(CCc2nc(C)ccc2O)cc1 -2.2%
Cc1c(NC(=O)C(C)OC(=O)CCC2CCCC2)c(=O)n(-c2ccccc2)n1C (stereo unspecified) 13.1%
COc1ccccc1N1C(=O)C2C3C=CC(C3)C2C1=O (stereo unspecified) -21%
Cc1ccc2c(c1)CCCN2C(=O)c1cccs1 -5.45%
COc1ccc(-c2noc(CCC(=O)NC3CCCCC3)n2)cc1OC -5.13%
Cc1cccn2c(=O)nc(SCC(=O)NCc3ccc(F)cc3)nc12 -4.93%
O=C(O)/C=C/C(=O)Nc1ccc2nccnc2c1 -13.7%
COc1ccc(NS(=O)(=O)c2cc([N+](=O)[O-])ccc2NN=Cc2ccccc2OCC(=O)O)cc1 3.46%
CCCc1nnc(SCc2ccc(C(=O)OC)o2)n1N 7.95%
COC(=O)C(NNc1ccccc1)(NC(=O)c1cccc(F)c1)C(F)(F)F (stereo unspecified) 1.48%
O=C(NCCc1ccc(Cl)cc1)C1CCN(C(=O)N2CCOc3ccccc32)CC1 -4.76%
O=C(COC(=O)c1ccccc1Nc1cccc(C(F)(F)F)c1)NCc1ccco1 -6.79%
O=C(NC1CCN(Cc2ccccc2)CC1)c1cccc(S(=O)(=O)Nc2ccc(SC(F)F)cc2)c1 -5.61%
Cc1cc(C)c(S(=O)(=O)N2CCCCC2CCNC(=O)C(=O)NCCN2CCOCC2)c(C)c1 (stereo unspecified) -17%
O=C(O)C1CC(=O)N(c2ccc(Br)cc2)C1 (stereo unspecified) 10.9%
Cc1c(NS(=O)(=O)c2ccc(N)cc2)c(=O)n(-c2ccccc2)n1C -15.5%
Cc1ccc2occ(/C=N/NC(=O)[C@@H](N)Cc3ccccc3)c(=O)c2c1 12.1%
O=C(NCc1ccccn1)C1CCCN(Cc2cnn(-c3ccccc3)c2-n2cccc2)C1 (stereo unspecified) 0.326%
CCOc1ccc(NC(=O)COC(=O)CN2CCCCCC2=O)cc1 15.3%
O=C(NN=Cc1ccccc1Cl)c1ccc(-n2cnnn2)cc1 0.806%
COc1ccc(-c2nnn(-c3cc(Cl)cc(Cl)c3)c2N)cc1 -11.3%
Cn1c(CNC(=O)c2ccc(Cl)cc2)nnc1SCC(=O)NC1=NCCS1 -10.6%
COc1ccc(C(=O)NCCSCc2ccccc2C)cc1 -14.1%
O=C(CSc1c2c(nc3cc(Cl)ccc13)CCCC2)NCc1ccco1 -28%
CCCOc1ccc(S(=O)(=O)N2CCN(C)CC2)c2ccccc12 -5.34%
COc1c(O)ccc(/C=N\NC(=O)c2ccc3c(c2)OCO3)c1[N+](=O)[O-] -18%
CCOc1ccc(S(=O)(=O)N2CCN(C(=O)c3sccc3C)CC2)cc1 -6.23%
Cc1ccc(NC(=O)CC2C(=O)NC3CCCCC3N2C(=O)c2ccc(F)cc2)cc1C (stereo unspecified) -1.78%
O=C(CN1C(=O)c2ccccc2S1(=O)=O)Nc1cccc(S(=O)(=O)N2CCOCC2)c1 -7.98%
